# Values without a mark were called inactive. Inconclusive results are not listed. Where a call stands in place of a potency, no number is given. Activity calls are given as the source filed them. Unless noted, calls follow the shape of the dose curve; as a rule, active = well fitted curve in the direction sought with a large enough effect in the repeat runs; inconclusive = weak or mixed curves; inactive = no such curve, though single readings can be large; an effect the other way counts as inactive or inconclusive.
# Key:
# [1] = qHTS assay to identify small molecule antagonists of the TGF-beta/Smad signaling pathway - cell viability counter screen (AID 1346824); also: nearly all actives have a fitted effect of over 50% in size
# In short: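 SBE-bla HEK 293T cells, incubated overnight, then compound plus 0.25 ng/mL TGF-beta1 (stock added) for 5 hr at 37 C. Viability was read in the same wells by CellTiter-Glo luminescence after 30 min at room temperature.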
# [2] = qHTS assay to identify small molecule agonists of the TGF-beta/Smad signaling pathway - cell viability counter screen (AID 1346829); also: top concentration of the series differs between compounds; nearly all actives have a fitted effect of over 45% in size
# In short: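 CellTiter-Glo luminescence readout; SBE-bla HEK 293T cells, overnight plating, compound 5 hr at 37 C/5% CO2, then bla substrate 2 hr RT, then CellTiter-Glo 30 min RT.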
# [3] = qHTS assay to identify small molecule agonists of the TGF-beta/Smad signaling pathway (AID 1346859; active = well fitted activation curve with a large enough effect in the signal ratio in the repeat runs, not every such curve was filed as active; the % refers to the signal ratio; also: series mostly up to about 77 µM)
# In short: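 Reporter line: HEK 293T with stably integrated SBE-controlled beta-lactamase. Compound exposure lasts 5 hr at 37 C and 5% CO2; substrate loading follows for 2 hr at room temperature, with emission read at 460 and 530 nm.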
# [4] = target: Thyrotropin-releasing hormone receptor (Homo sapiens) (UniProt P34981); assay: qHTS assay to identify small molecule antagonists of the thyrotropin-releasing hormone receptor (TRHR) signaling pathway (AID 1346877; active = well fitted inhibition curve with a large enough effect in the repeat runs, not every such curve was filed as active; also: series mostly up to about 51 µM)
# Sequence of Thyrotropin-releasing hormone receptor (Homo sapiens) (P34981 whole entry, looked up): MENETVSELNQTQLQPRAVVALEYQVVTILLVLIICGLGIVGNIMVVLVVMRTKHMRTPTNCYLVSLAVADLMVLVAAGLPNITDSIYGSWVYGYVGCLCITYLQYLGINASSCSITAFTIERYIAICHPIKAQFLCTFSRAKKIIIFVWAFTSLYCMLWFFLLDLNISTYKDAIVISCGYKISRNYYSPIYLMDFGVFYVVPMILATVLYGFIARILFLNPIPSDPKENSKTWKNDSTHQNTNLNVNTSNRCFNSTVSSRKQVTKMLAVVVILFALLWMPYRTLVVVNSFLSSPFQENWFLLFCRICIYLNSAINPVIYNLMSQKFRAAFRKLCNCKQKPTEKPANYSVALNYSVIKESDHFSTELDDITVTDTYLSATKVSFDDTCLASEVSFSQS
# In short: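 TRHR-expressing HEK293 cells were seeded, cultured 18 h at 37 °C, then loaded with calcium dye for 2 h. Compounds were pre-incubated 5 min at room temperature before 1 nM TRH (final) was added, and kinetic fluorescence was recorded for 3 min.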
# [5] = target: Thyrotropin-releasing hormone receptor (Homo sapiens) (UniProt P34981); assay: qHTS assay to identify small molecule agonists of the thyrotropin-releasing hormone receptor (TRHR) signaling pathway (AID 1346891; calls by dose curve; also: series mostly up to about 58 µM)
# In short: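 Cells: TRHR-Hek293, seeded and incubated 18 h. Dye loading: 2 h at 37 °C. Compound added from DMSO stock by pin tool. Read-out: kinetic calcium fluorescence over 3 min.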
# [6] = Human pregnane X receptor (PXR) small molecule agonists, qHTS cell viability counter screen (AID 1346977); also: nearly all actives have a fitted effect of over 50% in size
# In short: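 Cytotoxicity counter screen run in the same wells as the PXR luciferase assay, using PXR-Luc HepG2 cells in charcoal-stripped serum medium. Viability: CellTiter-Fluor fluorescence after 24hr compound treatment.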
# [7] = Caspase-3/7 induction in HepG2 cells by small molecules, qHTS assay (AID 1346978); also: nearly all actives have a fitted effect of over 15% in size
# In short: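 Wild-type HepG2 cells, 2,000/well, settled 5 hr at 37 C and 5% CO2, then compound-treated for 17 hr; caspase-3/7 activity read by luminescent Caspase-Glo 3/7 after 30 min at room temperature.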
# [8] = Caspase-3/7 induction in CHO-K1 cells by small molecules, qHTS cell viability counter screen (AID 1346979); also: nearly all actives have a fitted effect of over 35% in size
# In short: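 Cytotoxicity counter screen run in parallel with the caspase-3/7 assay: CHO-K1 cells, 16hr compound treatment at 37C, then CellTiter-Fluor for 1hr before fluorescence reading.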
# [9] = Caspase-3/7 induction in CHO-K1 cells by small molecules, qHTS assay (AID 1346980); also: nearly all actives have a fitted effect of over 15% in size
# In short: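 Wild-type CHO-K1 cells exposed to compounds for 17hr at 37 C, 5% CO2. Caspase-3/7 activity then measured by Caspase-Glo 3/7 luminescence after 30min at room temperature.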
# [10] = target: Nuclear receptor subfamily 1 group I member 2 (Homo sapiens) (UniProt O75469); assay: Human pregnane X receptor (PXR) small molecule agonists, qHTS assay (AID 1346982); also: nearly all actives have a fitted effect of over 35% in size
# Sequence of Nuclear receptor subfamily 1 group I member 2 (Homo sapiens) (O75469 whole entry, looked up): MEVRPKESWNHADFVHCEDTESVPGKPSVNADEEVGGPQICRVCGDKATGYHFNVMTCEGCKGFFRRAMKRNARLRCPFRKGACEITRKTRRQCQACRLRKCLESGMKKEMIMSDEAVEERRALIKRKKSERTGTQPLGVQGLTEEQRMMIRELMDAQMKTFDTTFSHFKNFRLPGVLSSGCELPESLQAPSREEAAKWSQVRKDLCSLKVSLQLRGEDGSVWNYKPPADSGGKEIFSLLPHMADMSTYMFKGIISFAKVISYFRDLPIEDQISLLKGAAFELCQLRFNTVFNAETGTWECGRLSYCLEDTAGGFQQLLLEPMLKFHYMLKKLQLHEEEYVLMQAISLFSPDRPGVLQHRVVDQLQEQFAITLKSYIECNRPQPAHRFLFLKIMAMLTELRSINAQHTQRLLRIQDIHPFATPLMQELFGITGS
# In short: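 PXR-Luc HepG2 cells (CYP3A4 promoter-driven luciferase) were seeded in medium with 5% charcoal-stripped FBS, left 5 hr at 37 C, then exposed to compounds in DMSO for 24 hr. Luminescence was read after ONE-Glo addition.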
# [11] = target: Cytochrome P450 2C9 (Homo sapiens) (UniProt P11712); assay: Cytochrome P450 Family 2 Subfamily C Member 9 (CYP2C9) small molecule antagonists: luciferase reporter qHTS assay (AID 1671198); also: nearly all actives have a fitted effect of over 50% in size; also: potency is read from the fitted curve at half-maximal effect
# Sequence of Cytochrome P450 2C9 (Homo sapiens) (P11712 whole entry, looked up): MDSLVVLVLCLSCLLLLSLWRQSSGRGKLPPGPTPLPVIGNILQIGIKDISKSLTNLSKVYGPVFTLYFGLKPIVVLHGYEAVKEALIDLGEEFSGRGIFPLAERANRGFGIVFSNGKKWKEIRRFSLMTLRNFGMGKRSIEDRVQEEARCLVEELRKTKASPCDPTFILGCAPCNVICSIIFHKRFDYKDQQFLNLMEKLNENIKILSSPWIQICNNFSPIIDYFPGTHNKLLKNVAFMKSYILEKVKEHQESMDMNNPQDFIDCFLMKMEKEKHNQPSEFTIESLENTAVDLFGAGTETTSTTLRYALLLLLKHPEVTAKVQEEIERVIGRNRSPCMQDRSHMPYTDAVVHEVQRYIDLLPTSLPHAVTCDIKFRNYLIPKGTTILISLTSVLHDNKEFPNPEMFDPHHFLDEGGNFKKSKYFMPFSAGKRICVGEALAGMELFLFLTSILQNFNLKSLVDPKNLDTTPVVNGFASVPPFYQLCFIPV
# In short: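 P450-Glo proluciferin substrate with CYP2C9 enzyme; 10 min RT preincubation, then NADPH regeneration 1 h at 37C; luciferin detection reagent 20 min RT, luminescence in relative luminescence units.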
# [12] = target: Cytochrome P450 1A2 (Homo sapiens) (UniProt P05177); assay: Cytochrome P450 Family 1 Subfamily A Member 2 (CYP1A2) small molecule antagonists: luciferase reporter qHTS assay (AID 1671199); also: series mostly up to about 120 µM; nearly all actives have a fitted effect of over 50% in size
# Sequence of Cytochrome P450 1A2 (Homo sapiens) (P05177 whole entry, looked up): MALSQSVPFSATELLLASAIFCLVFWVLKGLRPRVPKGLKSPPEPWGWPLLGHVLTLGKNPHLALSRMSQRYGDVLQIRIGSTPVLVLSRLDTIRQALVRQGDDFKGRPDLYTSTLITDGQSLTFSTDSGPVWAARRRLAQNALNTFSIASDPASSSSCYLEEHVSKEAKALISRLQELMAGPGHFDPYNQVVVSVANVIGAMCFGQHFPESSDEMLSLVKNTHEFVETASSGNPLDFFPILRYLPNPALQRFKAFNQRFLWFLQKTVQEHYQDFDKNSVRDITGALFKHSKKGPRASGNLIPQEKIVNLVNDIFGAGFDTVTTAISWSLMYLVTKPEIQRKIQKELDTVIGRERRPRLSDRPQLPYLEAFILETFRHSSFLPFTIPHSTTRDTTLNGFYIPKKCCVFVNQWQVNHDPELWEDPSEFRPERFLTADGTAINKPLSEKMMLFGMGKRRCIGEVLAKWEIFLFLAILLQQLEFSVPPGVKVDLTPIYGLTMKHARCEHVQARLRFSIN
# In short: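 Human CYP1A2 activity measured with a P450-Glo proluciferin substrate; compounds in DMSO preincubated 10 min at room temperature with enzyme-substrate mix, then NADPH regeneration system added for 1 h. Luciferin detection reagent, 20 min, luminescence read.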
# [13] = target: Voltage-gated inwardly rectifying potassium channel KCNH2 (Homo sapiens) (UniProt Q12809); assay: Human Ether-a-go-go-Related Gene (hERG) channel small molecule antagonists: fluorescence cell-based qHTS assay (AID 1671200)
# Sequence of Voltage-gated inwardly rectifying potassium channel KCNH2 (Homo sapiens) (Q12809 whole entry, looked up): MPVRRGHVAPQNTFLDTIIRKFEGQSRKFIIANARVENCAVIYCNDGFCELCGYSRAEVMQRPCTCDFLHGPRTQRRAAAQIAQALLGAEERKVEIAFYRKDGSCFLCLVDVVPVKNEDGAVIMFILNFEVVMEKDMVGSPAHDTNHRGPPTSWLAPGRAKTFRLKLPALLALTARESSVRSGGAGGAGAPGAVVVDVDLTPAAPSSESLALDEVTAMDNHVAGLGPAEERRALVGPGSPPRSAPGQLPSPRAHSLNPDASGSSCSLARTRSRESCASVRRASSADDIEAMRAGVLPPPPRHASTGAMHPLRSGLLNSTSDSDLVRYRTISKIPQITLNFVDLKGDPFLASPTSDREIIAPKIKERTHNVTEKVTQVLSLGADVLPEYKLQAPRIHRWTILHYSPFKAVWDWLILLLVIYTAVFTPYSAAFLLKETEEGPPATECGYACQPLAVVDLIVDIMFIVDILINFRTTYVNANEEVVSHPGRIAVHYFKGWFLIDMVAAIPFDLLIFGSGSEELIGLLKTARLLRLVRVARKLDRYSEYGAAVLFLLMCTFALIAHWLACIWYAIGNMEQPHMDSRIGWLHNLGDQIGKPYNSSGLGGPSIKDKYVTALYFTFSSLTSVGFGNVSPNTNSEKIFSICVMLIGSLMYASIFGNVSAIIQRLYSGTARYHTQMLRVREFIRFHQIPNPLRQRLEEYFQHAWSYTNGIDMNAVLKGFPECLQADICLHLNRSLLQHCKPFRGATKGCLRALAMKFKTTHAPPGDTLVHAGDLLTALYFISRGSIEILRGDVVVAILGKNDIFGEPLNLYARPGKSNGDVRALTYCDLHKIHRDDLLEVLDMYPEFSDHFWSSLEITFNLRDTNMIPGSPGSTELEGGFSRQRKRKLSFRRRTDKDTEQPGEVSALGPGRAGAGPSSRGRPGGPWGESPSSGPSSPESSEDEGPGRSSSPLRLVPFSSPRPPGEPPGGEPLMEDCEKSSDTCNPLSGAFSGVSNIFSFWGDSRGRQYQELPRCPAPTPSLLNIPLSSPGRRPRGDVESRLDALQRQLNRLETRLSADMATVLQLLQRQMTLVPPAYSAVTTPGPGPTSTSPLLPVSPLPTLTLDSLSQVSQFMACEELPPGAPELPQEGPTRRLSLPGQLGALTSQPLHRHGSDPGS
# In short: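 Fluorescence at 540 nm emission (480 nm excitation) was recorded kinetically for 2 min at 1-second intervals once the thallium-containing stimulus reached cells previously loaded with FluxOR II dye.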
# [14] = target: Cytochrome P450 3A4 (Homo sapiens) (UniProt P08684); assay: Cytochrome P450 Family 3 Subfamily A Member 4 (CYP3A4) small molecule antagonists: luciferase reporter qHTS assay (AID 1671201); also: nearly all actives have a fitted effect of over 50% in size; also: potency is read from the fitted curve at half-maximal effect
# Sequence of Cytochrome P450 3A4 (Homo sapiens) (P08684 whole entry, looked up): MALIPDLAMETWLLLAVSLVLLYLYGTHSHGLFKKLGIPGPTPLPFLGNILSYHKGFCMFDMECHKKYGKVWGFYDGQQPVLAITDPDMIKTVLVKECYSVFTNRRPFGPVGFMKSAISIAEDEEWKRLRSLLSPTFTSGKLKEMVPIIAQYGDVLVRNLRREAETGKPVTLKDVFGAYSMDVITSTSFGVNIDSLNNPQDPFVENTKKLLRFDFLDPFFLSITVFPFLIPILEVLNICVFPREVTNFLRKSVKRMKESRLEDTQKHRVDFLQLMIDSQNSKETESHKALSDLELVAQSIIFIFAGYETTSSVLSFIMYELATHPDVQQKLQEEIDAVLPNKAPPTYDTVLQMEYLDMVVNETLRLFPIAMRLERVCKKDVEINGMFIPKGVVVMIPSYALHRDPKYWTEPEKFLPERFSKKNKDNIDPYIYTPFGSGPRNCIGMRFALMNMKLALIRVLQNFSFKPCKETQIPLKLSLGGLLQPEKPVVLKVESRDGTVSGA
# In short: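 qHTS, 1536-well. CYP3A4 + proluciferin substrate, cpd 10 min RT → NADPH regen 1 h RT → detection reagent 20 min → luminescence (RLU). Ketoconazole positive control.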
# [15] = target: Cytochrome P450 2D6 (Homo sapiens) (UniProt P10635); assay: Cytochrome P450 Family 2 Subfamily D Member 6 (CYP2D6) small molecule antagonists: luciferase reporter qHTS assay (AID 1671196); also: nearly all actives have a fitted effect of over 50% in size; also: potency is read from the fitted curve at half-maximal effect
# Sequence of Cytochrome P450 2D6 (Homo sapiens) (P10635 whole entry, looked up): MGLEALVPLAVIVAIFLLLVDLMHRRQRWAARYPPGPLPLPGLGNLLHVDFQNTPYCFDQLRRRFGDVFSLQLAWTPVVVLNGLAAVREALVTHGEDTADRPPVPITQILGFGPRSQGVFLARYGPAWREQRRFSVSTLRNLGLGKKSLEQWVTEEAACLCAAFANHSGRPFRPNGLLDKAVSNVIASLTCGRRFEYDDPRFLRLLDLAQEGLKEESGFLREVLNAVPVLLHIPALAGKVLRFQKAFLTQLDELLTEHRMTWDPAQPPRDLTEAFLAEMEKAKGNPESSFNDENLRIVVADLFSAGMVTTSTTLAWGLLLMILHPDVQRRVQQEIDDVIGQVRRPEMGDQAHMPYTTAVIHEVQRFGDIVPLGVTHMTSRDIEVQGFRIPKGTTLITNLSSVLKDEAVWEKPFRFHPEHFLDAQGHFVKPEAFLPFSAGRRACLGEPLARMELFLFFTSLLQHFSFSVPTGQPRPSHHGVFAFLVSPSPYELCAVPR
# In short: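 CYP2D6 enzyme–substrate mix was held with compound for 10 min at room temperature, then NADPH regeneration solution was added and the reaction ran 1 h at room temperature. Luciferin product was detected by luminescence after 20 min with detection reagent.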
# [16] = target: Cytochrome P450 2C19 (Homo sapiens) (UniProt P33261); assay: Cytochrome P450 Family 2 Subfamily C Member 19 (CYP2C19) small molecule antagonists: luciferase reporter qHTS assay (AID 1671197); also: nearly all actives have a fitted effect of over 65% in size; also: potency is read from the fitted curve at half-maximal effect
# Sequence of Cytochrome P450 2C19 (Homo sapiens) (P33261 whole entry, looked up): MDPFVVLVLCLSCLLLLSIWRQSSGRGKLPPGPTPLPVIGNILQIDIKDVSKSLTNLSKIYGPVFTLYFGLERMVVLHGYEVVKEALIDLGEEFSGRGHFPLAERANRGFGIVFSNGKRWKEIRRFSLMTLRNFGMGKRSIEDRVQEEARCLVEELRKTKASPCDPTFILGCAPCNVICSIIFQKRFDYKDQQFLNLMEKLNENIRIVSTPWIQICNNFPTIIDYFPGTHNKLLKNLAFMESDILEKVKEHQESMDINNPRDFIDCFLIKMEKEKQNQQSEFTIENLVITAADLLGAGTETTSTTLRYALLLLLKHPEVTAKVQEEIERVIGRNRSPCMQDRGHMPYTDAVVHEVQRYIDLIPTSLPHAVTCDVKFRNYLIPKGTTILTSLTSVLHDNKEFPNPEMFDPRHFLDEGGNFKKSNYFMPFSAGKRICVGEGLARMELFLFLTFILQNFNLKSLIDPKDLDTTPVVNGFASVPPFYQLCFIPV
# In short: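 Enzyme-substrate mix with proluciferin substrate (P450-Glo CYP2C19 system) preincubated with compounds 10 min at room temperature; NADPH regeneration solution added, 37C for 1 h; detection reagent stops reaction, luminescence read after 20 min. Ketoconazole positive control.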
# [17] = Caspase-3/7 induction in HepG2 cells by small molecules, qHTS cell viability counter screen (AID 1346981); also: series mostly up to about 92 µM; nearly all actives have a fitted effect of over 30% in size
# In short: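 Wild-type HepG2 cells (2,000/well) were allowed to settle for 5 hr at 37 C, 5% CO2, then dosed with compounds in DMSO by pin transfer. After 16 hr at 37 C, CellTiter-Fluor was added and fluorescence read 1 hr later.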
Structure (SMILES),outcome [1],outcome [2],outcome [3],outcome [4],outcome [5],outcome [6],outcome [7],Potency [8],outcome [9],Potency [10],Potency [11],Potency [12],Potency [13],Potency [14],Potency [15],Potency [16],outcome [17]
C/C(=C1\CCOC(=O)S1)N(C=O)Cc1cnc(C)nc1N,inactive,inactive,inactive,inactive,inactive,inactive,inactive,inactive,inactive,inactive,inactive,inactive,inactive,15.5 µM (active),–,–,–
CC(Oc1cc(Cl)ccc1Cl)C(=O)O (stereo unspecified),inactive,inactive,inactive,inactive,inactive,inactive,inactive,inactive,inactive,inactive,71 µM (active),inactive,inactive,–,inactive,inactive,–
C=CCCCCCCCCC(=O)OCCCC,inactive,inactive,inactive,inactive,inactive,inactive,inactive,inactive,inactive,inactive,–,–,inactive,inactive,inactive,56.4 µM (active),–
O=C=NCC1CCCC(CN=C=O)C1 (stereo unspecified),inactive,inactive,inactive,inactive,inactive,inactive,inactive,inactive,inactive,–,10 µM (active),–,inactive,2.83 µM (active),31.7 µM (active),71 µM (active),–
O=C1CCCCO1,inactive,inactive,inactive,inactive,inactive,inactive,inactive,inactive,inactive,inactive,–,–,inactive,–,–,inactive,inactive
C[Si]1(C)O[Si](C)(C)O[Si](C)(C)O[Si](C)(C)O[Si](C)(C)O1,inactive,inactive,inactive,inactive,inactive,inactive,inactive,inactive,inactive,inactive,inactive,inactive,inactive,–,inactive,inactive,–
Cc1ccc(C)c([N+](=O)[O-])c1,inactive,inactive,inactive,inactive,inactive,inactive,inactive,inactive,inactive,inactive,inactive,inactive,inactive,inactive,–,inactive,inactive

# From PubChem BioAssay (Tox21)
